The supplement of paper PMC10849652
About 7,900 targets were measured; listed, in parts, are those with a hit and a random draw of the rest. About 0.6% of all pairs of compound and target were hits.

How the values were obtained:
Assay in all cases: log2 fold change, soluble protein after heating vs DMSO (PISA); higher = thermal stabilisation; K562 cells, 10 uM, 30 min; active = over 0.2 and 3.5 SD of the protein, either way, in both replicates (recomputed)
[1] = compound: CC1=C(C=C(C=C1)NC(=O)C2=CC(=CC=C2)C(C)(C)C#N)NC3=CC4=C(C=C3)N=CN(C4=O)C
How it was run: (§1)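 Soluble protein was quantified by TMTpro 16plex LC-MS/MS after channel sums were equalised. It was obtained as the supernatant after 21,000xg for 90 min from pooled aliquots of K562 cells (2×10^6 cells/mL, 10 μM compound, 30 min) heated for 3 min across 48°C-58°C and extracted in PBS with 0.5% NP-40 at 4°C. Thermal stability values are relative to control samples and come from duplicates. They are given as log2 fold changes.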

[2] = compound: CC1=C(C=C(C=C1)NC(=O)C2=CC(=CC=C2)N(C)C)NC(=O)C3=CC=C(C=C3)O
How it was run: as §1

[3] = compound: CC1=CC=C(C=C1)SC2=C3C=C(SC3=CN=C2)C(=O)N
How it was run: as §1

[4] = compound: CC1=NC(=CC=C1)C2=C(N=C(N2)C(C)(C)C)C3=CC4=NC=CN=C4C=C3
How it was run: as §1

Nexturastat A = compound: CCCCN(Cc1ccc(C(=O)NO)cc1)C(=O)Nc1ccccc1 [Nexturastat A]
How it was run: as §1

vemurafenib = compound: CCCS(=O)(=O)Nc1ccc(F)c(C(=O)c2c[nH]c3ncc(-c4ccc(Cl)cc4)cc23)c1F [vemurafenib]
How it was run: as §1

[5] = compound: CCCS(=O)(=O)Nc1ccc(F)c(C(=O)c2c[nH]c3ncc(Cl)cc23)c1F
How it was run: as §1

[6] = compound: CCCc1cc(C)[nH]c(=O)c1CNC(=O)c1cc(-c2ccnc(N3CCN(C)CC3)c2)cc2c1cnn2C(C)C
How it was run: as §1

givinostat = compound: CCN(CC)Cc1ccc2cc(COC(=O)Nc3ccc(C(=O)NO)cc3)ccc2c1 [givinostat]
How it was run: as §1

barasertib = compound: CCN(CCCOc1ccc2c(Nc3cc(CC(=O)Nc4cccc(F)c4)[nH]n3)ncnc2c1)CCOP(=O)(O)O [barasertib]
How it was run: as §1

Measured: log2 fold change

DDX11 (UniProt Q96FC9)
inactive: [1] -0.04 | [2] 0.052 | [3] -0.035 | [4] 0.043 | Nexturastat A -0.011 | vemurafenib -0.072 | [5] 0 | [6] -0.006 | givinostat -0.029 | barasertib 0.125

EXOC8 (UniProt Q8IYI6)
inactive: [1] 0.035 | [2] -0.085 | [3] 0.037 | [4] 0.016 | Nexturastat A -0.087 | vemurafenib 0.048 | [5] 0.01 | [6] -0.091 | givinostat 0.028 | barasertib 0.048

FAM160B1 (UniProt Q5W0V3)
inactive: [1] 0.033 | [2] 0.128 | [3] -0.019 | [4] 0.051 | Nexturastat A -0.023 | vemurafenib 0.149 | [5] 0.034 | [6] 0.014 | givinostat 0.016 | barasertib 0.109

FAM207A (UniProt Q9NSI2)
UniProt Q9NSI2, sequence (Q9NSI2 whole entry, looked up): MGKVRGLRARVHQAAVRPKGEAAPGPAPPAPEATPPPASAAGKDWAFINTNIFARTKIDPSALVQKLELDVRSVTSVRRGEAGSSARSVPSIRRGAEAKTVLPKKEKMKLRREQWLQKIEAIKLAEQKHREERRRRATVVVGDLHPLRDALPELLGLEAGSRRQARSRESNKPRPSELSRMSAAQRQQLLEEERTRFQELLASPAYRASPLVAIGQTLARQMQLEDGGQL
inactive: [1] -0.086 | [2] 0.11 | [3] -0.006 | [4] 0.024 | Nexturastat A -0.047 | vemurafenib 0.038 | [5] -0.006 | [6] 0.44 | givinostat 0.148 | barasertib -0.036

CYBA (UniProt P13498)
inactive: [1] -0.017 | [2] 0.025 | [3] 0.041 | [4] -0.02 | Nexturastat A -0.033 | vemurafenib 0 | [5] 0.008 | [6] -0.028 | givinostat 0.007 | barasertib -0.033

EMD (UniProt P50402)
UniProt P50402, sequence (P50402 whole entry, looked up): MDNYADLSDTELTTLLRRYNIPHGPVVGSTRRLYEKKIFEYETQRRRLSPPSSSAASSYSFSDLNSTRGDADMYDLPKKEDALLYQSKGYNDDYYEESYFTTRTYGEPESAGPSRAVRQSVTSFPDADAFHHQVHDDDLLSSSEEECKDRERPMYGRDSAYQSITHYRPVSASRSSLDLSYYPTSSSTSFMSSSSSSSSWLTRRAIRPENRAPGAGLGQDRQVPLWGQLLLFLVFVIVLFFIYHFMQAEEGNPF
inactive: [1] -0.056 | [2] 0.011 | [3] -0.076 | [4] -0.04 | Nexturastat A 0.059 | vemurafenib -0.015 | [5] 0.021 | [6] -0.092 | givinostat 0.002 | barasertib 0.002

DTYMK (UniProt P23919)
UniProt P23919, sequence (P23919 whole entry, looked up): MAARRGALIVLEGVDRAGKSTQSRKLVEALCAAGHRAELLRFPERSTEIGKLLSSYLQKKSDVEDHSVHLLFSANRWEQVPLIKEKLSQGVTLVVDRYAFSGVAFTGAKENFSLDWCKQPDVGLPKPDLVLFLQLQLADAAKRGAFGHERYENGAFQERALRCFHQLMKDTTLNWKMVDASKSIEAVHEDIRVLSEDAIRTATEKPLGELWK
inactive: [1] -0.001 | [2] 0.05 | [3] 0 | [4] 0.015 | Nexturastat A -0.009 | vemurafenib -0.017 | [5] -0.069 | [6] -0.1 | givinostat -0.007 | barasertib -0.011

DCAF6 isoform 3 (UniProt Q58WW2)
UniProt Q58WW2, sequence (Q58WW2 whole entry, looked up): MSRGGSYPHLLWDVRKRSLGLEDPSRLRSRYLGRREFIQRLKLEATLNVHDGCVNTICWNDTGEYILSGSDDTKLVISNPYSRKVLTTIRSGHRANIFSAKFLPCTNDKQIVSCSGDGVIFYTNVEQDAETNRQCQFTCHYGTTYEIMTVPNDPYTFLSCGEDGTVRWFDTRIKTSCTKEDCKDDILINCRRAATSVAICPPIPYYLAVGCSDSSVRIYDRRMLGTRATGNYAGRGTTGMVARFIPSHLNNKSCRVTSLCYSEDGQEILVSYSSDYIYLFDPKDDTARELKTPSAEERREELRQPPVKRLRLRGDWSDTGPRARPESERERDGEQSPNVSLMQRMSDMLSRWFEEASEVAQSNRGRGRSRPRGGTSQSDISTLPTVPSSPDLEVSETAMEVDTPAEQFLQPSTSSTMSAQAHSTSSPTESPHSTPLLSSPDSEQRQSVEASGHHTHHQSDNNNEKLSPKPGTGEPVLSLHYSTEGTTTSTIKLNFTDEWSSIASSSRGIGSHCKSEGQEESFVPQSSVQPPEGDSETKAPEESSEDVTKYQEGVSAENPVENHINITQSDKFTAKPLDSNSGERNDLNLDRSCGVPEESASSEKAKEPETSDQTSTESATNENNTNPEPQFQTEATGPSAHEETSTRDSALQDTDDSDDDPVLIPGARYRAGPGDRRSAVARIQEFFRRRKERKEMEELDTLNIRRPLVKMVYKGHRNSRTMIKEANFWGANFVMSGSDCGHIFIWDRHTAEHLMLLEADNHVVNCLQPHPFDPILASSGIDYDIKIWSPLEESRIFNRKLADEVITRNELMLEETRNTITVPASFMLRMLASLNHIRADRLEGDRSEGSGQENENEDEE
inactive: [1] 0.016 | [2] -0.035 | [3] -0.034 | [4] -0.037 | Nexturastat A -0.041 | vemurafenib -0.032 | [5] -0.047 | [6] 0.011 | givinostat -0.058 | barasertib 0.008

CTSV (UniProt O60911)
inactive: [1] 0 | [2] 0.019 | [3] 0 | [4] -0.017 | Nexturastat A -0.043 | vemurafenib -0.021 | [5] -0.006 | [6] -0.062 | givinostat 0.194 | barasertib 0.032

DNM2 (UniProt P50570)
inactive: [1] -0.016 | [2] -0.043 | [3] 0.009 | [4] 0.024 | Nexturastat A -0.057 | vemurafenib 0.016 | [5] 0.033 | [6] -0.007 | givinostat 0.036 | barasertib 0.054

EXOC2 (UniProt Q96KP1)
UniProt Q96KP1, sequence (Q96KP1 whole entry, looked up): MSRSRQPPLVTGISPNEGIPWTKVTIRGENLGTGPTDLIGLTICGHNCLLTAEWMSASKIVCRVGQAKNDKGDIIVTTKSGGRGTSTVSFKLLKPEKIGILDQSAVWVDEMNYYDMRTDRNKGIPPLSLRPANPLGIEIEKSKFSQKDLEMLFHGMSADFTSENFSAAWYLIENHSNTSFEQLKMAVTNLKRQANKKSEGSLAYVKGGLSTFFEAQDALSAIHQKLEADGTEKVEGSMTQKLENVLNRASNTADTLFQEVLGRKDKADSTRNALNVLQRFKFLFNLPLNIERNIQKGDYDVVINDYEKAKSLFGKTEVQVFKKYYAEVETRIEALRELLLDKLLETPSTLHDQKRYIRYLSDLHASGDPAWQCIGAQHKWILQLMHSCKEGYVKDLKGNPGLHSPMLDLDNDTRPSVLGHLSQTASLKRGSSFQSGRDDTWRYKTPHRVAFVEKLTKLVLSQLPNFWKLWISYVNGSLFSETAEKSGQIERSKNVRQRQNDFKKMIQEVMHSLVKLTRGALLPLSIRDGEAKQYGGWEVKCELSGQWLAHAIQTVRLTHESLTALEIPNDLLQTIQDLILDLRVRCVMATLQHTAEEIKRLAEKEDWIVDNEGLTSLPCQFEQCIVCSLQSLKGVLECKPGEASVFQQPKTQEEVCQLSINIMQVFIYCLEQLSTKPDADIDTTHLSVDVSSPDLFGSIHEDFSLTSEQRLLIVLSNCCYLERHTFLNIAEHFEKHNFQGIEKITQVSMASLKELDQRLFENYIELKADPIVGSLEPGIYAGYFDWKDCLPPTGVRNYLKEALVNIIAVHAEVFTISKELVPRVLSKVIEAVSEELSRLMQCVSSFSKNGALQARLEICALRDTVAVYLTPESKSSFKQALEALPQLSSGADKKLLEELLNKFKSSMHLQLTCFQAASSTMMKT
inactive: [1] -0.03 | [2] -0.017 | [3] 0.051 | [4] 0.027 | Nexturastat A 0.058 | vemurafenib 0.041 | [5] 0.062 | [6] 0.037 | givinostat 0.177 | barasertib 0.056

FAM177A1 isoform 2 (UniProt Q8N128)
inactive: [1] -0.071 | [2] 0.152 | [3] 0.101 | [4] 0.039 | Nexturastat A -0.064 | vemurafenib -0.061 | [5] 0.014 | [6] -0.02 | givinostat -0.045 | barasertib 0.037

EVC2 (UniProt Q86UK5)
inactive: [1] -0.263 | [2] -0.146 | [3] -0.006 | [4] -0.018 | Nexturastat A 0.046 | vemurafenib -0.073 | [5] -0.054 | [6] 0.16 | givinostat 0.06 | barasertib -0.064

DHPS (UniProt P49366)
inactive: [1] -0.074 | [2] 0.016 | [3] 0.034 | [4] 0.161 | Nexturastat A -0.079 | vemurafenib 0.067 | [5] 0.008 | [6] -0.015 | givinostat -0.001 | barasertib 0.01

FAM114A2 (UniProt Q9NRY5)
inactive: [1] 0.007 | [2] 0.03 | [3] 0.038 | [4] 0.022 | Nexturastat A -0.053 | vemurafenib 0.001 | [5] 0.061 | [6] -0.058 | givinostat -0.017 | barasertib 0.01

CYP51A1 (UniProt Q16850)
inactive: [1] 0.063 | [2] -0.036 | [3] -0.098 | [4] -0.133 | Nexturastat A 0.024 | vemurafenib 0.029 | [5] -0.015 | [6] 0.07 | givinostat 0.007 | barasertib 0.01

EEF1AKNMT (UniProt Q8N6R0)
inactive: [1] 0.078 | [2] -0.037 | [3] 0.031 | [4] 0.026 | Nexturastat A -0.026 | vemurafenib 0.084 | [5] 0.062 | [6] 0.075 | givinostat 0.04 | barasertib 0.076

DYNC1LI2 (UniProt O43237)
UniProt O43237, sequence (O43237 whole entry, looked up): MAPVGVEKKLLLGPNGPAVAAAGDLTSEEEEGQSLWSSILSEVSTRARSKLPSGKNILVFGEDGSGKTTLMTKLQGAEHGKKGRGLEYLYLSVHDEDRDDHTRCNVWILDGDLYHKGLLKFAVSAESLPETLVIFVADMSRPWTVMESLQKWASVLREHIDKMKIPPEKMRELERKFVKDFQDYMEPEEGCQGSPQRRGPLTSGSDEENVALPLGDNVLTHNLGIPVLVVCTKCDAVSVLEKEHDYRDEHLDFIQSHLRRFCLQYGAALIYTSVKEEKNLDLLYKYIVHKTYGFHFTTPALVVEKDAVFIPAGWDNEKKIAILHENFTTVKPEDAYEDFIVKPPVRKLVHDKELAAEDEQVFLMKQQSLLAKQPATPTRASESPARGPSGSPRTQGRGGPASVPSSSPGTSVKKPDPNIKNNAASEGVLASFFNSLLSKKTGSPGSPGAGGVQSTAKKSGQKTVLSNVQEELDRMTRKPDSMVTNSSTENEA
inactive: [1] 0.013 | [2] -0.093 | [3] -0.049 | [4] -0.193 | vemurafenib 0.001 | [5] -0.027 | [6] 0.076 | givinostat 0.017 | barasertib 0.05
active: Nexturastat A 0.646

EIF4G1 isoform 8 (UniProt Q04637)
inactive: [1] -0.028 | [2] -0.011 | [3] 0.004 | [4] 0.006 | Nexturastat A 0.169 | vemurafenib 0.013 | [5] 0.028 | [6] 0.119 | givinostat 0.057 | barasertib 0.067

DPH5 isoform 5 (UniProt Q9H2P9)
inactive: [1] 0.009 | [2] -0.01 | [3] 0.046 | [4] 0.042 | Nexturastat A -0.079 | vemurafenib -0.041 | [5] 0.087 | [6] -0.045 | givinostat -0.105 | barasertib -0.006

EEF1G isoform 2 (UniProt P26641)
UniProt P26641, sequence (P26641 whole entry, looked up): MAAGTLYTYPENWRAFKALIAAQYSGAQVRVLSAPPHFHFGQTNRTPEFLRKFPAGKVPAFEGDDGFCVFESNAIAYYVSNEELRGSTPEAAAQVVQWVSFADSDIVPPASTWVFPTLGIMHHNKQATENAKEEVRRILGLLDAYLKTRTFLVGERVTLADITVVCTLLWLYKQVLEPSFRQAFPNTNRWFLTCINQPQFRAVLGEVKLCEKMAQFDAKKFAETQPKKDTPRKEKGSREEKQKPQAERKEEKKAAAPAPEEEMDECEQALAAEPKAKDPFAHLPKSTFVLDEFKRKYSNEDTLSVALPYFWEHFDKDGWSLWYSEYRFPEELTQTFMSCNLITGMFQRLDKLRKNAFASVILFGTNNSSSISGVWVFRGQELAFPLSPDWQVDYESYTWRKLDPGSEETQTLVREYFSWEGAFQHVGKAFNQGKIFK
inactive: [1] 0.035 | [2] -0.015 | [3] 0.014 | [4] 0.049 | Nexturastat A -0.062 | vemurafenib 0.07 | [5] 0.101 | [6] 0.095 | givinostat -0.013 | barasertib 0.037

CYFIP1 (UniProt Q7L576)
inactive: [1] 0.012 | [2] 0.005 | [3] 0.017 | [4] 0.035 | Nexturastat A -0.043 | vemurafenib 0.026 | [5] 0.019 | [6] 0.006 | givinostat -0.005 | barasertib 0.038

CTSB (UniProt P07858)
inactive: [1] -0.035 | [2] -0.069 | [3] 0.022 | [4] 0.029 | Nexturastat A -0.059 | vemurafenib -0.041 | [5] -0.008 | [6] -0.025 | givinostat -0.007 | barasertib 0.015

EFL1 (UniProt Q7Z2Z2)
UniProt Q7Z2Z2, sequence (Q7Z2Z2 whole entry, looked up): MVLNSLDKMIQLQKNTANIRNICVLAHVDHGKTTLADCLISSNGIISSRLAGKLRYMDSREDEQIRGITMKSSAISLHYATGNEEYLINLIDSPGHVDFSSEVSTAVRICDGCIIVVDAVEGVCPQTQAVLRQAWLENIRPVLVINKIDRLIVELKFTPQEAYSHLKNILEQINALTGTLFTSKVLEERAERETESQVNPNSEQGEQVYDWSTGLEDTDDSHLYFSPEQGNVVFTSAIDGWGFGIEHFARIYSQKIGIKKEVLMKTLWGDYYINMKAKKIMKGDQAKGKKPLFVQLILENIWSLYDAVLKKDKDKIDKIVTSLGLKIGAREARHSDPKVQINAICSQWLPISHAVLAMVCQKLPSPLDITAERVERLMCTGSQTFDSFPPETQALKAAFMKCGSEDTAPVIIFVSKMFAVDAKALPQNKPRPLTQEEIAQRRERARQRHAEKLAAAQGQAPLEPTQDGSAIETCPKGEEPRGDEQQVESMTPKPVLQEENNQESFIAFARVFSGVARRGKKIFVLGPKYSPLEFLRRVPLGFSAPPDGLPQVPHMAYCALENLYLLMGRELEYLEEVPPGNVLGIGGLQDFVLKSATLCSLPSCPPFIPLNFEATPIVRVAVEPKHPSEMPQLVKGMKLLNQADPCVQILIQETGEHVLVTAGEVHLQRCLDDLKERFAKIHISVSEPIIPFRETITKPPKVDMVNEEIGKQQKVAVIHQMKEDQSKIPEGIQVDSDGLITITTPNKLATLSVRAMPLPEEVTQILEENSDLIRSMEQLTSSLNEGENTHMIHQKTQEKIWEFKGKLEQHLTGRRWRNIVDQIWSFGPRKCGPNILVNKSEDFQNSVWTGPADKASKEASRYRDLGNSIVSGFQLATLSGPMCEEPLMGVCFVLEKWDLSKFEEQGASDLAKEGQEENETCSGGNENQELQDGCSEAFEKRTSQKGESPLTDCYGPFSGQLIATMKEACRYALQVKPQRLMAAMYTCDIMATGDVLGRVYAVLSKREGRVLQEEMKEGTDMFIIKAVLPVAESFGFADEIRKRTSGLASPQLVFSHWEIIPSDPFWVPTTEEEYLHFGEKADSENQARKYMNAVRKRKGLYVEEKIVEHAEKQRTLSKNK
inactive: [1] -0.025 | [2] 0.004 | [3] 0.016 | [4] 0.012 | Nexturastat A -0.11 | vemurafenib 0.04 | [5] 0.036 | [6] 0.008 | givinostat 0.004 | barasertib 0.05

EED, A0A5F9ZI63
active: [6] -0.204
inactive: [1] 0.005 | [2] -0.067 | [3] -0.012 | [4] -0.019 | Nexturastat A 0.013 | vemurafenib -0.02 | [5] 0.025 | givinostat 0.082 | barasertib -0.038

DAG1 (UniProt Q14118)
inactive: [1] -0.053 | [2] -0.019 | [3] -0.013 | [4] 0.001 | Nexturastat A -0.005 | vemurafenib 0.005 | [5] -0.06 | [6] -0.028 | givinostat 0.019 | barasertib 0.011

FAM83D (UniProt Q9H4H8)
inactive: [1] 0.008 | [2] -0.029 | [3] 0.028 | [4] 0.018 | Nexturastat A 0.102 | vemurafenib 0.041 | [5] 0.097 | [6] 0.016 | givinostat 0.103 | barasertib 0.128

DNAJC24 (UniProt Q6P3W2)
UniProt Q6P3W2, sequence (Q6P3W2 whole entry, looked up): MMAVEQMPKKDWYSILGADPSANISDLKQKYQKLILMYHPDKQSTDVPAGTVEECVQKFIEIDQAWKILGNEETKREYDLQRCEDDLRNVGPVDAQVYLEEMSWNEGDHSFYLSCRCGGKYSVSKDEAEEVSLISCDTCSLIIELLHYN
inactive: [1] -0.024 | [2] 0.368 | [3] 0.104 | [4] 0.008 | Nexturastat A -0.208 | vemurafenib 0.008 | [5] -0.034 | [6] 0.027 | givinostat 0.07 | barasertib 0.008

EEF1B2 (UniProt P24534)
UniProt P24534, sequence (P24534 whole entry, looked up): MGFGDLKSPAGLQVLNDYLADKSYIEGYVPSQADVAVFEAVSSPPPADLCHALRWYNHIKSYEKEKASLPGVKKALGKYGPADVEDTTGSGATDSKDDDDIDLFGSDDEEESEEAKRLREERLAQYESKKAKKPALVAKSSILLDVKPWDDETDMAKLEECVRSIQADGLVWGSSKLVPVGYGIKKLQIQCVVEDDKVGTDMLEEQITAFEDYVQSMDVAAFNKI
inactive: [1] 0.024 | [2] -0.025 | [3] -0.007 | [4] 0.031 | Nexturastat A 0.031 | vemurafenib 0.024 | [5] 0.02 | [6] -0.009 | givinostat 0.023 | barasertib 0.055

DNAJB1 (UniProt P25685)
inactive: [1] 0.015 | [2] -0.045 | [3] -0.003 | [4] 0.086 | Nexturastat A -0.03 | vemurafenib 0.009 | [5] 0.028 | [6] -0.051 | givinostat 0.024 | barasertib 0.024
